FAS TE block = blocks the thioesterase domain of human fatty acid synthase; P49327; recombinant FAS-TE, OMFH fluorogenic substrate, fluorescence endpoint; inhibition, % at 15 µM; actives 0.67% (n = 360,000); AID 602261;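 active = compounds whose normalised, plate-corrected inhibition of enzyme fluorescence in the single-dose primary screen is 50% or more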;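 note: 0% = DMSO with enzyme and 100% = substrate without enzyme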
NadD inh = NadD (S. aureus) enzyme inhibition | actives 0.78% (n = 360,000) | purified NadD enzyme, colorimetric absorbance read-out | inhibition, % at 20 µM; in the data active = inhibition above about 26%
rCAG RNA binder = binds r(CAG) RNA repeats; r(CAG) RNA repeat, TO-PRO-1 dye displacement fluorescence; inhibition, % at 3 µM; actives 1.3% (n = 370,000); AID 651821;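 active = inhibition above the plate cutoff, the mean of all test compounds on that plate plus 3 SD, cut at about 35% in these data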;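 note: 0% = DMSO alone and 100% = 100 µM mitoxantrone as full dye displacement; higher means more dye released from RNA so lower well fluorescence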
NR3A LBD binder = modulates the human NR3A ligand-binding domain. Tm shift relative to glycine control, % at 25 µM. actives 2.5% (n = 340,000). AID 1259313. NR3A LBD differential scanning fluorimetry, Tm shift; 0% = protein alone, 100% = glycine-bound protein;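 active = melting temperature shift of at least 10% of the positive control shift, at one fixed dose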
NadD conf = NadD (S. aureus) inhibition, single concentration confirmation. shares compounds with NadD inh. purified S. aureus NadD, colorimetric enzyme assay. inhibition, % at 20 µM. actives 13% (n = 2,000). AID 624309; in the data active = inhibition mostly above about 42%, no sharp cut-off; inactive = mostly below about 42%
An asterisk follows results filed as active; nt = no result shown. Rows were chosen to be rich in hits. Some 4.3% of all compounds tested hit in one or more screens of this group.

SMILES	FAS TE block	NadD inh	rCAG RNA binder	NR3A LBD binder	NadD conf
CC(=O)Nc1ccc(S(=O)(=O)/N=C2\SCCN2S(=O)(=O)c2ccc(NC(C)=O)cc2)cc1	-9	58*	8	-8	48
COc1ccc(CNC(=O)COC(=O)c2cc(-c3ccc(Cl)s3)nc3ccccc23)cc1	24	-1	3	2	nt
CCOc1ccc(CNC(=S)N/N=C/c2cccnc2)cc1	28	-1	-2	1	nt
COc1cccc(-c2nc(-c3ccc(NC(=O)c4cccnc4)cc3)no2)c1	6	-5	0	-6	nt
Cc1ccc(Cn2c(/C=C/c3ccco3)nc3ccccc32)cc1	20	32*	5	-2	41
C#CCOCCOCCOCCNc1nc(N2CCN(C(=O)CCCCCCCCCCNC(=O)[C@@H](CCSC)n3cc(CCO)nn3)CC2)nc(N2CCN(C(=O)CCCCCCCCCCNC(=O)[C@H](CCC(=O)O)n3cc(CCCCCN)nn3)CC2)n1	-16	41*	nt	-2	48*
Cc1cc(C)c2nc(SCC(=O)Nc3ccc(S(=O)(=O)N4CCCC4)cc3)c(C)cc2c1	26	36*	10	1	9
O=C(Nc1ccc(Cl)cc1)[C@@H]1[C@@H]2C(=O)N(c3ccc4ccccc4c3)C(=O)[C@@H]2[C@H]2C=CC=NN21	12	57*	33	0	31
Cc1cc2cc(CNC(=S)NCc3ccccc3)ccc2n1C	-99	52*	6	-12	-10
COc1ccc(/C=C2\CN(Cc3ccccc3)C/C(=C\c3ccc(OC)cc3)C2=O)cc1	28	12	6	-3	nt
COc1ccc(CN(CCN2CCOCC2)C(=O)c2cccc(F)c2)cc1OC	nt	nt	1	nt	nt
O=C(N[C@H]1C/C=C\C[C@H](CC(=O)N(CCO)Cc2ccccc2)C(=O)N[C@H](Cc2c[nH]c3ccccc23)COC1=O)OCC1c2ccccc2-c2ccccc21	-2	32*	16	0	17
Cc1ccc(-n2c(SCC(=O)c3ccccc3Br)nnc2-c2ccncc2)cc1	nt	nt	9	nt	nt
CC(=O)n1c2ccccc2c2nc(NC(C)C)sc21	-8	5	1	3	nt
CC(C)(C)c1ccc(S(=O)(=O)N2CCC(C(=O)N3CCN(C4CCCCC4)CC3)CC2)cc1	nt	nt	2	nt	nt
CCOc1ccc(-n2c(SCC(=O)Nc3ccc(Oc4ccccc4)cc3)nnc2-c2ccncc2)cc1	nt	nt	13	nt	nt
Cc1ccccc1NC(=O)CSc1nnc(CNC(=O)c2ccc3c(c2)OCO3)n1C	-4	-2	-5	0	nt
NC(=O)[C@H]1CC2(CC(c3cccc(NC(=O)COc4ccc(Cl)cc4)c3)=NO2)CN1C(=O)Cc1ccc([N+](=O)[O-])cc1 (stereo partly specified)	18	33*	10	4	29
C#CCN(C[C@H]1[C@H](OC(=O)NCC2CCCCC2)[C@H](OC(=O)NCC2CCCCC2)C[C@H]2C(=O)N(c3ccccc3)C(=O)[C@@H]12)S(=O)(=O)c1ccc(C)cc1	8	37*	22	nt	21
Cc1cc(-c2csc(NC(=O)c3ccc(C#N)cc3)n2)c(C)n1Cc1ccccc1	0	34*	14	0	26
CCOC(=O)[C@@]12CN(C(=O)OC(C)(C)C)CC=C1N(Cc1ccc(OC)cc1)C(=O)[C@H]2CC(=O)NCc1ccccc1	nt	nt	5	nt	nt
CCOC(=O)N1CCN(C(=O)C[C@H]2C[C@@]3(C(=O)OC)C(=C[C@H](C(C)(C)C)O[C@@H]3C)N(CCC3=CCCCC3)C2=O)CC1	nt	nt	5	nt	nt
O=C(Nc1ccc(F)cc1)c1nc2c(nnn2Cc2cccc3ccccc23)c(=O)[nH]1	2	33*	22	-1	20
CCOc1ccc2oc(C(=O)OCC(=O)N(CC(C)C)c3c(N)n(Cc4ccccc4)c(=O)[nH]c3=O)c(C)c2c1	18	40*	16	0	34
Cc1cc(NS(=O)(=O)c2ccc(NC(=O)CSc3nnc(-c4cnccn4)n3-c3ccccc3)cc2)nc(C)n1	nt	nt	16	nt	nt
SMILES	FAS TE block	NadD inh	rCAG RNA binder	NR3A LBD binder	NadD conf
CC(NC(=O)C12CC3CC(CC(C3)C1)C2)C(=O)NN=Cc1ccc([N+](=O)[O-])o1 (stereo unspecified)	20	0	13	0	nt
Cc1nn(-c2ccccc2)c2sc(C(=O)N3CCC4(CC3)OCCO4)cc12	nt	nt	0	nt	nt
Cc1nn(-c2ccccc2)c2c1C(c1ccc([N+](=O)[O-])cc1)C(C#N)=C(N)O2 (stereo unspecified)	12	2	17	-1	nt
N#C/C(=C(/O)CSc1n[nH]c(N)n1)c1nc2ccccc2[nH]1	-8	-1	4	1	nt
O=C(Nc1ccccc1Cl)c1cc(S(=O)(=O)N2CCOCC2)cs1	-6	-1	-1	1	nt
CCOC(=O)N(C)[C@H]1C[C@H]2c3[nH]c4c(-c5ccc6c(c5)OCO6)cccc4c3CCN2C(=O)[C@H]1[C@H](C)O	nt	nt	9	nt	nt
C=CCN1C(=O)c2[nH]nc(-c3ccccc3)c2C1c1ccc(C)cc1 (stereo unspecified)	nt	nt	0	nt	nt
COc1cccc(N(C(=O)c2ccco2)c2nc(-c3sc(NC(=O)c4ccco4)nc3C)cs2)c1	-1	36*	30	0	46
Clc1ccc(Cn2c(/C=C/c3ccco3)nc3ccccc32)cc1	13	34*	13	2	43
O=C(NCCc1c[nH]c2ccccc12)OCc1cn(Cc2ccccc2F)nn1	nt	nt	5	nt	nt
Cc1cc(C(=O)N/N=C/c2ccc(-c3ccc([N+](=O)[O-])cc3Cl)o2)n[nH]1	2	40*	5	5	8
Cc1ccccc1N1CCN(CCN2C(=O)CC(=C3c4ccccc4-c4ccccc43)C2=O)CC1	14	31*	15	-5	39
CCC(=O)N(Cc1ccccc1)c1ccccc1C(=O)Nc1cc(OC)ccc1OC	nt	nt	-1	nt	nt
COc1ccc(/C=C/C(=O)NC(=S)Nc2ccc(S(=O)(=O)N=C(N)N)cc2)cc1OC	2	30*	16	4	-3
CCCCCCCCCC(=O)NNC(=O)c1c(O)c2ccccc2n(CCC)c1=O	7	38*	4	-7	0
CCCCOCCCNC(=O)C[C@H]1C[C@@]2(C(=O)OC)C(=C[C@H](C3CCCC3)O[C@@H]2C)N(CCc2ccc(OC)c(OC)c2)C1=O	nt	nt	-1	nt	nt
N#C/C(=C\c1c[nH]c2ccccc12)C(N)=O	-6	-7	2	-4	nt
COc1ccc(C(=O)c2sc(Nc3cccc(OC)c3)c(C(=O)Nc3cccc(C)c3C)c2N)cc1	3	36*	17	5	-11
Cc1c(C(=O)OCC(=O)Nc2ccccc2OC(F)F)cccc1[N+](=O)[O-]	15	-6	0	-3	nt
Cc1cccc(-n2nc3c(c2NC(=O)c2ccco2)CSC3)c1C	0	44*	25	-5	73*
Cc1ccc(-c2nn(-c3ccccc3)cc2/C=N/n2c(-c3cccs3)n[nH]c2=S)cc1	35	41*	6	6	0
COc1ccc(-n2c(SCC(=O)NCC3CCCO3)nnc2-c2ccncc2)cc1 (stereo unspecified)	nt	nt	0	nt	nt
COc1ccc(Nc2nnc(SC(C(=O)Nc3ccc(OC)c(Cl)c3)c3ccccc3)s2)cc1 (stereo unspecified)	24	32*	19	25*	48
